HTR5A ag ctr: HTR5A agonists in luminescence cell assay, primary screen, counter-screen for OPRM1-OPRD1 heterodimer agonist project, full-deck HTS | AID 504692, 2011 | activation, % at 9.3 µM | 0.61% of 340,000 active | cell-based | 5-hydroxytryptamine receptor 5A (Homo sapiens), P47898; in the data active means activation mostly above about 9.5%, no sharp cut-off; inactive means mostly below about 7.6%
MsrA inhibitor: bovine MsrA enzyme inhibitors, primary screen, biochemical, absorbance, HTS; Methionine sulfoxide reductase A (Bos taurus); AID 651718, 2012; purified bovine MsrA, absorbance read-out; 0.75% of 360,000 active; inhibition, % at 15.5 µM; in the data active means inhibition above about 4.5%
OPRM1-OPRD1 inv: inverse agonists of MOR-DOR heterodimerization, primary screen, cell-based, luminescence; cell-based MOR-DOR heterodimer luminescence, inverse agonism; inhibition, % at 9.3 µM; 0.21% of 340,000 active; in the data active means inhibition above about 22%, passing the limit was not always enough
OPRM1-OPRD1 ag: agonists of OPRM1-OPRD1 heterodimerization, primary screen, cell-based, luminescence; Mu-type opioid receptor (Homo sapiens) + Delta-type opioid receptor (Homo sapiens), …; cells; activation, % at 9.3 µM; 0.3% of 340,000 active; AID 504326, 2011; in the data active means activation above about 18%
HTR5A inv ag: HTR5A inverse agonists in luminescence cell assay, primary screen, counter-screen for OPRM1-OPRD1 heterodimer inverse agonist project, full-deck HTS | 5-hydroxytryptamine receptor 5A (Homo sapiens), P47898 | HTR5A cell line, inverse agonism | inhibition, % at 9.3 µM | 0.083% of 340,000 active | AID 504634, 2011; in the data active means inhibition mostly above about 23%, no sharp cut-off; inactive means mostly below about 18%
MsrA act: bovine MsrA enzyme activators, primary screen, biochemical, absorbance, HTS; Methionine sulfoxide reductase A (Bos taurus); purified bovine MsrA, absorbance read-out; activation, % at 10.6 µM; 0.3% of 360,000 active; in the data active means activation above about 7.5%
Hits are given with their value; - = inactive; . = no result given. Hits are enriched below; roughly 1.9% of the tested compounds scored in any of these assays.

SMILES	HTR5A ag ctr	MsrA inhibitor	OPRM1-OPRD1 inv	OPRM1-OPRD1 ag	HTR5A inv ag	MsrA act
CC1ON=C(c2ccc(F)cc2)NC1=O (stereo not given)	.	-	.	.	.	-
Nc1ccc2nn(-c3ccccc3)nc2c1	12	-	-	-	-	-
CCCc1nc(C)cc(N2CCN(c3ccccc3)CC2)n1	9.6	-	-	-	-	-
COc1cccc(C(=O)N[C@H](C(=O)N2CCC[C@H]2C(=O)NCCc2ccccc2Cl)C(C)C)c1	.	-	.	.	.	.
COc1ccc(CNC(=O)c2cc(=O)c3cc(C)c(C)cc3o2)cc1	10	-	-	-	-	-
CC(=O)N(Cc1cc2ccccc2[nH]c1=O)c1ccc(C)cc1	9.7	-	-	-	-	-
CN(C(=O)COC(=O)C12CC3CC(CC(Cl)(C3)C1)C2)c1ccccc1	11	-	-	-	-	-
O=C(N/N=C/c1ccc(-c2ccccc2[N+](=O)[O-])o1)c1cncc(Br)c1	-	-	-	-	-	-
Cc1ccc2nc(CN(C)C(=O)[C@@H](Cc3ccccc3)NC(=O)[C@H]3O[C@@H](n4cnc(C(N)=O)n4)[C@H](O)[C@@H]3O)[nH]c2c1	.	-	.	.	.	.
COc1cccc(C2NC(=S)N(Cc3ccccc3)C(C)=C2C(C)=O)c1 (stereo not given)	.	-	.	.	.	.
O=C(Nc1ccc(CSc2ccccc2)cc1)c1ccccc1	-	-	-	-	-	-
COCc1[nH]nc2c1C(c1cccc(C(F)(F)F)c1)N(c1ccccc1)C2=O (stereo not given)	.	-	.	.	.	.
Cc1ccc(S(=O)(=O)N(C)C)cc1NC(=O)COC(=O)/C=C/c1cnc2ccccc2n1	14	-	-	-	-	-
O=C(CCn1c(=S)[nH]c2ccccc2c1=O)N1CCCCC1	9.4	-	-	-	-	-
C[C@]12Cc3ccccc3C1CC1=N[C@@H](c3ccccn3)O[C@@]13C[C@@H]2C(=O)N3C1CCN(Cc2ccccc2)CC1 (stereo not given in full)	.	-	.	.	.	.
Cc1cccc2sc(NNC(=O)c3ccc(S(=O)(=O)N4CC(C)CC(C)C4)cc3)nc12 (stereo not given)	15	-	-	23	-	-
O=[N+]([O-])c1c(Nc2ccccc2O)cc(Cl)c2nonc12	-	-	29	-	-	-
CC(/C=C/c1ccco1)=N\NC(=O)CNc1ccc2ccccc2c1	12	-	-	-	-	-
Cc1c(C(=O)N/N=C/c2ccc(O)c(Br)c2)sc(N)c1C#N	-	-	-	-	-	-
COc1cc(/C=N/NC(=O)c2sc(N)c(C#N)c2C)ccc1O	-	8.4	-	-	-	-
CCCCc1c(-c2ccccc2OC)ncn1Cc1cccc(F)c1	.	-	.	.	.	.
Cc1ccc2nc(N(CCN(C)C)C(=O)c3ccc4c(c3)OCCO4)sc2c1	14	-	-	-	-	-
CCC(=O)Nc1ccc2c(c1)OC[C@@H](C)N(Cc1cccc(F)c1)C[C@@H](C)[C@@H](OC)CN(C)C2=O	.	-	.	.	.	.
CCOc1ccccc1NC=C1C(=O)OC(C)(C)OC1=O	-	-	-	-	-	-
C=CCN1C(=O)c2n[nH]c(C(C)C)c2C1c1ccc(C)cc1 (stereo not given)	.	-	.	.	.	.
SMILES	HTR5A ag ctr	MsrA inhibitor	OPRM1-OPRD1 inv	OPRM1-OPRD1 ag	HTR5A inv ag	MsrA act
CC1(C)CC(=O)C=C(c2ccccc2-c2cccc(C(N)=O)c2)C1=O	.	-	.	.	.	.
O=C(NCC(c1ccc(F)cc1)N1CCOCC1)c1cc(F)c(F)c(F)c1F (stereo not given)	-	-	-	-	-	-
CC(NC(=O)c1ccc2ccccc2n1)c1ccccc1 (stereo not given)	-	-	-	-	-	-
COc1ccc(CN2C[C@H](COCc3ccccc3)Oc3cccc(F)c3S2(=O)=O)cc1	.	-	.	.	.	.
CC(=O)Nc1ccc(NC(=O)c2ccccc2Nc2ccccc2)cc1	-	-	-	-	-	-
CN(Cc1ccc2c(c1)CCCN2C)C(=O)[C@@H](Cc1ccccc1)NC(=O)[C@H]1O[C@@H](n2ccc(=O)[nH]c2=O)[C@H](O)[C@@H]1O	.	-	.	.	.	.
COc1ccc(-n2cc(-c3ccccc3)c3c(NN4CCOCC4)ncnc32)cc1	-	-	-	-	-	-
C#CCOc1ccccc1C(=O)NNc1ccc([N+](=O)[O-])cc1[N+](=O)[O-]	.	-	.	.	.	.
Nc1[nH]c(C(=O)c2ccccc2)c(-c2cccc3ccccc23)c1C(=O)NC1CCCCC1	.	-	.	.	.	.
Cc1ncc(CO)c2c1Oc1nc(-c3ccccc3F)nc(SCC(=O)N(C)c3ccccc3)c1C2	12	.	-	20	-	-
COC(=O)C1(F)C(=O)NC(=O)NC1OC (stereo not given)	.	-	.	.	.	.
COc1ccc(C(=O)CC2(O)C(=O)N(CN3CCOCC3)c3ccc(Br)cc32)cc1 (stereo not given)	.	-	.	.	.	.
CCCCCCCCN1C(=O)[C@H](CC(=O)N2CCCC2)C[C@@]2(C(=O)OC)CC(C)(C)CC=C12	.	-	.	.	.	.
CCCCC1OC(CCc2ccccc2)CC2=C1C(=O)OC(C)(C)O2 (stereo not given)	.	-	.	.	.	.
CC(=O)Nc1ccc(S(=O)(=O)C(C#N)c2nc3ccccc3nc2NCCCO)cc1 (stereo not given)	-	4.6	-	-	-	-
CC1CN(c2ncnc3c2c(-c2ccccc2)cn3-c2ccc(F)cc2)CC(C)O1 (stereo not given)	-	-	62	-	77	-
CCc1c(-c2cccc(Br)c2)ncn1CCc1ccccc1OC	.	-	.	.	.	.
Nc1[nH]c(C(=O)c2ccccc2)c(-c2cccc3ccccc23)c1C(=O)c1cccs1	.	-	.	.	.	.
CCOC(=O)C1=C(CC)OC(N)=C(C#N)C1c1cccs1 (stereo not given)	11	-	-	-	-	-
Oc1ccccc1-c1cc(C(F)(F)C(F)F)[nH]n1	11	-	-	-	-	-
O=C(Cc1c[nH]c2ccccc12)Nc1ccc(Nc2cccnc2)c(-c2ccc(F)c(F)c2)c1	.	-	.	.	.	.
CCOC(=O)C(=CNc1ccc2c(c1)CCN2C(C)=O)C(=O)OCC	-	4.9	-	-	-	-
COc1ccc(/C=C/C(=O)Nc2nonc2NC(C)=O)cc1	-	4.6	-	-	-	-
S=C(Nc1ccc(Cl)c(Cl)c1)NC1CCN(Cc2ccccc2)CC1	12	-	-	23	-	-
O=C(NCCN1CCCCC1)c1cc(OCC(F)(F)F)ccc1OCC(F)(F)F	10	-	-	-	-	-
CCCCNCC1C(Oc2ccc(Cl)cc2)C(=O)N1c1ccccc1C (stereo not given)	12	-	-	-	-	-
COc1cc(/C=C/C(=O)OC(C)C(=O)Nc2c(C)n(C)n(-c3ccccc3)c2=O)ccc1OCC#N (stereo not given)	-	4.6	-	-	-	-

Compound activity deposited in PubChem BioAssay by The Scripps Research Institute Molecular Screening Center.
